Experimental data reported in PubChem BioAssay AID449 (The Scripps Research Institute Molecular Screening Center, 2006).
Out of some 56,000 compounds screened, about 320 (0.57%) were called active.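 Rule for the calls: active = activation above a cutoff set at the mean activation of all tested compounds plus 3 SD (cut at about 54% in these data); inactive = the rest, inconclusive results apart.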 The sample as a whole holds a higher share of actives than the screen did.

Target: Sphingosine 1-phosphate receptor 1 (Homo sapiens) (UniProt P21453)
Sequence (P21453 whole entry, looked up): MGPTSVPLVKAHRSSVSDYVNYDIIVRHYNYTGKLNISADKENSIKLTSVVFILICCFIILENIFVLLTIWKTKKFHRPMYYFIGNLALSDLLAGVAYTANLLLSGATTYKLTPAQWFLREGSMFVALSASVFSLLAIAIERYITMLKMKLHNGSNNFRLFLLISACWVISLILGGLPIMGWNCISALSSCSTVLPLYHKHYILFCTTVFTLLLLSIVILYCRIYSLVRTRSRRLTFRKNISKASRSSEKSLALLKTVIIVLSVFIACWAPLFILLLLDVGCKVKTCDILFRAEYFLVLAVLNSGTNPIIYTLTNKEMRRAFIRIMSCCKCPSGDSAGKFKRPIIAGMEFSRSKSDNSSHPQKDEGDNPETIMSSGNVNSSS
Experiment: S1P1 agonists and agonism potentiators, primary screen, cell-based, primary and confirmation screens, CRE-bla reporter (AID 449);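 note: forskolin at 4 µM as EC80 and the EC20 agonist is SEW2871; 100% = SEW2871 at its EC100 plus forskolin at EC80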
Conditions: S1P1 CRE-bla cells, forskolin, beta-lactamase FRET, potentiator mode, at 9.5 µM, stronger effect = higher value, 100% = saturating reference agonist, 0% = basal, S1P1 agonist co-added at EC20, 2 nM
[1] = measured here: confirmation screen, triplicate average

| SMILES | activation | activation [1] [%] |
| --- | --- | --- |
| O=C1CC(c2cccc(Br)c2)C2=C(CCCC2=O)N1 (stereo not given) | -6.5% (inactive) |  |
| c1ccc(-n2ncc3c2ncn2c(CSc4nc5ccccc5s4)nnc32)cc1 | -7.8% (inactive) |  |
| COc1ccc(-n2nnc3c(=O)n(CC(=O)N4CCC(Cc5ccccc5)CC4)cnc32)cc1 | 18.2% (inactive) |  |
| Cn1c(=O)c2c(nc(SCCNS(=O)(=O)c3ccccc3)n2C)n(C)c1=O | -18.9% (inactive) |  |
| c1nnc2c3c4c(sc3ncn12)CCC4 | -8.2% (inactive) |  |
| COc1ccc(-n2c(C)cc(C(=O)CSc3nnc(-c4cccs4)o3)c2C)cc1 | 114% (active) | 111 |
| Cc1ccc(C2CC(c3cccc(Br)c3)n3nc(N)nc3N2)cc1 (stereo not given) | -10.7% (inactive) |  |
| CSCCC(NC(=O)c1ccc(=O)n(C)n1)c1nc2ccccc2[nH]1 (stereo not given) | -17.6% (inactive) |  |
| CC(C)OCCCNc1ncnc2c1[nH]c1ccc(F)cc12 | 91.1% (active) | 110 |
| O=C(c1cccc(C(=O)N2CCN(c3ccc(F)cc3)CC2)c1)N1CCN(c2ccc(F)cc2)CC1 | 46% (inactive) |  |
| CC(C)(C)NC(=O)C(c1ccco1)N(Cc1ccc2c(c1)OCO2)C(=O)Cn1nnc2ccccc21 (stereo not given) | 11.2% (inactive) |  |
| O=S(N1CCCCCC1)C12CC3CC(CC(C3)C1)C2 (stereo not given) | -13.3% (inactive) |  |
| COC(=O)c1ccc2c(=O)n(CC3CCCO3)c(=S)[nH]c2c1 (stereo not given) | -12.1% (inactive) |  |
| COc1cccc(C2/C(=C(/O)c3ccc(F)cc3)C(=O)C(=O)N2CCN(C)C)c1 (stereo not given) | -5.8% (inactive) |  |
| COc1cc(=O)[nH]c(=O)n1C(=O)Cc1ccccc1 | -7.8% (inactive) |  |
| Fc1ccc2[nH]c3c(N4CCN(Cc5ccc6c(c5)OCO6)CC4)ncnc3c2c1 | 106% (active) | 116 |
| CCCc1nc(SCC(=O)Nc2ccccc2OC)c2c(=O)n(C)c(=O)n(C)c2n1 | -6% (inactive) |  |
| CCOc1ncccc1C(=O)OCc1cn2cc(Cl)ccc2n1 | -55.2% (inactive) |  |
| CC12CCC(C(=O)N(CCC#N)CCC#N)(CC1=O)C2(C)C (stereo not given) | -0.9% (inactive) |  |
| COc1ccc(C2C(C#N)=C(N)Oc3cc(N)ccc32)cc1OC (stereo not given) | -18% (inactive) |  |
| COC(=O)c1cc(C(=O)CSc2nc(C)cc(C)n2)ccc1O | -13.3% (inactive) |  |
| COc1ccc(OCC(=O)OCC(=O)Nc2ccc(S(=O)(=O)N3CCCCC3)cc2)cc1 | -8.9% (inactive) |  |
| CCCOC(=O)CC1C(=O)NCCN1Cc1ccc(F)cc1 (stereo not given) | -20.1% (inactive) |  |
| O=C(NC1CCN(Cc2ccccc2)CC1)c1ccccc1F | -25.4% (inactive) |  |

| SMILES | activation | activation [1] [%] |
| --- | --- | --- |
| COc1ccc(OC)c2[nH]c(=O)c(CCNC(=O)C(C)(C)C)cc12 | -8.4% (inactive) |  |
| CC(C)OC(=O)c1sc2nc3c(cc2c1N)C(=O)CCC3 | -1.6% (inactive) |  |
| Cc1cc(C)nc(NC(=O)Nc2ccccc2C(F)(F)F)n1 | -24.3% (inactive) |  |
| CN1CCN(c2cc(=O)n(-c3ccc(Cl)cc3)c(=O)[nH]2)CC1 | -1.5% (inactive) |  |
| COc1ccc(C(=O)Nc2cccnc2)cc1C(=O)Nc1cccnc1 | 5.6% (inactive) |  |
| COc1ccc(-n2nc3c(c2NC(=O)Cc2cccc(C)c2)CS(=O)C3)cc1 (stereo not given) | -1.3% (inactive) |  |
| O=c1c(-c2ccc3c(c2)OCCO3)c(C(F)(F)F)oc2cc(O)cc(O)c12 | 84% (active) | 95.4 |
| COc1ccc(-c2nnc(SCC(=O)c3cccs3)o2)c(OC)c1 | 8.5% (inactive) |  |
| Cc1csc(NC(=O)C2CCCN2C(=O)OCC(C)C)n1 (stereo not given) | 6.7% (inactive) |  |
| COc1cc(-c2noc(C3CCCN(S(=O)(=O)c4cccc(Cl)c4)C3)n2)cc(OC)c1OC (stereo not given) | 91.7% (active) | 85.9 |
| COc1ccc(CC(=O)n2nc(-c3cccnc3)nc2N)cc1 | 2.4% (inactive) |  |
| CC(C)CCNC(=O)CCNS(=O)(=O)c1ccc(Cl)cc1 | 12.2% (inactive) |  |
| CS(=O)(=O)N(Cc1nc2sc3c(c2c(=O)[nH]1)CCCC3)C1CCCCC1 | -3.8% (inactive) |  |
| Nc1nnc(C2CCCC2)s1 | -4.9% (inactive) |  |
| CCOc1ccc2[nH]c(=O)c(CN(CCCO)C(C)=O)cc2c1 | 2.1% (inactive) |  |
| CCOc1cc(/C=N/n2cnnc2)c(Br)cc1O | -9.1% (inactive) |  |
| C=CCOc1nc2c(c(=O)n(C)c(=O)n2C)n1Cc1ccc(Cl)cc1Cl | 2.7% (inactive) |  |
| O=C(O)CN(Cc1ccco1)S(=O)(=O)c1ccccc1 | -18.7% (inactive) |  |
| Cc1cc(C)c(S(=O)(=O)NCCCN2CCOCC2)cc1Br | 3.7% (inactive) |  |
| Cc1noc(C)c1C(=O)OCC(=O)/C=C1\N(C)c2ccccc2C1(C)C | -18.5% (inactive) |  |
| CCN1CCN(Cc2c(O)ccc3c(=O)c(-c4ccc(OC)c(OC)c4)c(C(F)(F)F)oc23)CC1 | -27.2% (inactive) |  |
| CC(NC(=O)c1ccc(Cl)cc1)C(=O)N1CCCCC1 (stereo not given) | -2% (inactive) |  |
| O=C(Nc1ccccc1C(F)(F)F)c1cc(-c2ccc(O)cc2)on1 | 89% (active) | 96.3 |
| COc1ccc2nc(N3CCCC(O)C3)c(C#N)cc2c1 (stereo not given) | 16.4% (inactive) |  |

| SMILES | activation | activation [1] [%] |
| --- | --- | --- |
| O=C(c1cccs1)N1CCCC(c2nc(-c3ccc(F)cc3)no2)C1 (stereo not given) | 22.8% (inactive) |  |
| CCN(CC)P(=O)(C(NC(=O)OC)C(F)(F)C(F)(F)C(F)(F)C(F)F)N(CC)CC (stereo not given) | 2.6% (inactive) |  |
| O=C(Nc1c(-c2ccccc2)nc2c(Br)cc(Br)cn12)c1ccco1 | 17.7% (inactive) |  |
| Cc1cccc(CC(=O)Nc2c3c(nn2-c2cccc(Cl)c2)CS(=O)C3)c1 (stereo not given) | 26.1% (inactive) |  |
| Cc1ccc(C2c3c(oc4ccc(C)cc4c3=O)C(=O)N2CCCN2CCOCC2)cc1 (stereo not given) | 3.6% (inactive) |  |
| CCc1ccc(N(CC)c2ncnc3nc[nH]c23)cc1 | 56.5% (active) | 57.4 |
| CCn1c(=O)cc(O)c2ccccc21 | -26.6% (inactive) |  |
| N#Cc1c2c(c(-c3ccccc3)[nH]c1=O)CCCC2 | -28.7% (inactive) |  |
| CNC(=O)c1c(NC(=O)c2ccc(S(=O)(=O)N3CCOCC3)cc2)sc2c1CCC2 | -19.6% (inactive) |  |
| COc1ccc(CCNc2ncnc3nc[nH]c23)cc1OC | -11.4% (inactive) |  |
| CCOC(=O)C1C(=O)NC(N2CCN(c3ccccc3)CC2)=NC1c1ccco1 (stereo not given) | -4.8% (inactive) |  |
| COc1ncnc2sc3c(c12)CCCC3 | -21.1% (inactive) |  |
| COc1ccc(OC)c(C(=O)c2coc3ccc(OC)cc23)c1 | 7.5% (inactive) |  |
| CCC1(C)N(O)C(C)(C)C(c2ccc(OC)cc2)=[N+]1[O-] (stereo not given) | -9.9% (inactive) |  |
| Cc1noc(/C=C/N(C)C)c1S(=O)(=O)N1CCCC(C(=O)NCc2ccco2)C1 (stereo not given) | -32.7% (inactive) |  |
| COc1ccc(CCNC(=O)CN2CCC(n3nnc4cc(F)ccc43)CC2)cc1OC | -19.7% (inactive) |  |
| Cc1ccc(-c2nc(CS(=O)CC(=O)N3CCN(c4ncccn4)CC3)c(C)o2)cc1 (stereo not given) | -2.4% (inactive) |  |
| O=C(CCCOc1ccccc1)Nc1cccc(C(=O)O)c1 | 2.3% (inactive) |  |
| COc1ccccc1-n1nnnc1S(=O)(=O)Cc1ccc(Cl)cc1 | 89.3% (active) | 76 |
| CCCCn1c(CCCNC(=O)CC)nc2ccccc21 | -7% (inactive) |  |
| Fc1ccc2[nH]c3c(N4CCSCC4)ncnc3c2c1 | 73% (active) | 103 |
| Cc1ccc(S(=O)(=O)C2(S(=O)(=O)c3ccc(C)cc3)CCCC2)cc1 | -19.8% (inactive) |  |
| Cc1nc(C)c(C(=O)Nc2cccc(C)c2C)o1 | -15.9% (inactive) |  |
| Cc1nc2c(c(=O)n1Cc1ccco1)c1nc3ccccc3nc1n2Cc1ccccc1 | 2.5% (inactive) |  |

| SMILES | activation | activation [1] [%] |
| --- | --- | --- |
| COc1ccc(N2C(=O)C3CCCN3C2c2cccc(OC)c2)cc1 (stereo not given) | 5.4% (inactive) |  |
| COC(=O)c1ccc(S(=O)(=O)c2ccc(C(=O)OC)s2)s1 | 1.7% (inactive) |  |
| CN(C)c1ccnc2sc3c(=O)n(Cc4ccccc4)cnc3c12 | 75.3% (active) | 84.4 |
| O=C(OCCO)c1cc(Cl)c(C(=O)OCCO)cc1Cl | -15.8% (inactive) |  |
| CCC(C(=O)Nc1ncccn1)(C(F)(F)F)C(F)(F)F | -4.8% (inactive) |  |
| COC(=O)c1c(-c2ccc(C)cc2)csc1N | 23% (inactive) |  |
| CCCCCCn1c(SCC(=O)c2ccccc2)nc2c1c(=O)[nH]c(=O)n2C | -26.5% (inactive) |  |
| COc1ccc(OC)c(CNC(=O)CCc2nc(-c3cccs3)no2)c1 | 9.5% (inactive) |  |
| COCCOC(=O)C1=C(C)N=c2s/c(=C\c3cccs3)c(=O)n2C1c1cccs1 (stereo not given) | 2.2% (inactive) |  |
| CCOC(=O)C1Cn2c(nc3c(c2=O)C(C)(CC)Cc2ccccc2-3)S1 (stereo not given) | -35.4% (inactive) |  |
| COc1ccc(CCNC(=O)CCn2c(=O)oc3ccccc32)cc1OC | -30% (inactive) |  |
| O=S(=O)(Nc1ccc2nc(-c3ccco3)[nH]c2c1)c1ccccc1 | 5.9% (inactive) |  |
| COc1ccccc1-n1c(CNC(=O)c2ccccc2)nnc1SCC(=O)Nc1nnc(C)s1 | -0.9% (inactive) |  |
| COc1ccc(OC)c2sc(NC(=O)C3COc4ccccc4O3)nc12 (stereo not given) | -1.3% (inactive) |  |
| O=C(Cc1cccs1)N1CCCC(c2nc(-c3ccc(S(=O)(=O)N4CCCC4)cc3)no2)C1 (stereo not given) | 18.8% (inactive) |  |
| COc1ccc(C(=O)Nc2nncs2)c(OC)c1 | -24% (inactive) |  |
| CCOC(=O)C1CCN(c2ncnc3c2oc2ccc(Br)cc23)CC1 | 3.6% (inactive) |  |
| CCc1ccccc1NC(=O)c1cccs1 | -18.1% (inactive) |  |
| CCOCC(=O)NCc1ccc2c(c1)cc(C)n2C | -18% (inactive) |  |
| CCc1cc(=O)oc2cc(OCC(=O)N3CCCc4ccccc43)ccc12 | -15.5% (inactive) |  |
| COc1cc(OC)cc(C(=O)Nc2ncc3c(n2)CC(C)(C)CC3=O)c1 | -4.2% (inactive) |  |
| COc1ccc(S(=O)(=O)N2CCN(C(=O)c3cccs3)CC2)cc1OC | 15.9% (inactive) |  |
| Cc1cc(C(=O)N2CCN(c3ccccn3)CC2)c(C)o1 | -7.8% (inactive) |  |
